The sample as a whole holds a higher share of hits than the screen did.
TDP1 cell CPT = DT40-hTDP1 cell growth loss with CPT; Potency, µM (highest dose often 46.2 µM), for inactives: at the highest dose activity change, negative = growth inhibition, usual class: inhibitors; hit rate 12% among 420,000; chicken DT40 Tdp1-/-;hTDP1 cells + 20 nM CPT, ATP luminescence, 48 h; also: potency is read from the fitted curve at half-maximal effect; nearly all actives have a fitted effect of over 55% in size
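Chicken DT40 Tdp1-/- cells stably complemented with human TDP1 were seeded at 400 cells/well in medium containing 20 nM camptothecin, exposed to pin-transferred compounds, and grown at 37 °C for at least 48 hr. Viability was read as ATP luminescence.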
TDP1 cell noCPT = qHTS for Inhibitors of human tyrosyl-DNA phosphodiesterase 1 (TDP1): qHTS in cells in absence of CPT; DT40 Tdp1-/- hTDP1 cells, no CPT, ATP luminescence, 48 h; Potency, µM (series often up to 46.2 µM), for inactives: at the top dose activity change, negative = growth inhibition, usual class: inhibitors; hit rate 15% among 420,000; also: potency is read from the fitted curve at half-maximal effect; nearly all actives have a fitted effect of over 55% in size
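Seeded 400 DT40-hTDP1 cells/well (vehicle DMSO, no 20 nM CPT); pinned compounds; ≥48 hr at 37 °C; CellTiter-Glo luminescence as viability measure.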
HT1080 IDH1KD tx = kills HT-1080 cells with IDH1 knockdown. HT-1080 IDH1 knockdown viability, ATP luminescence, 48 h. Potency, µM (series often up to 46.1 µM), without a hit: at the top dose activity, negative = toxicity, usual class: cytotoxic. hit rate 2% among 360,000;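 also: potency is read from the fitted curve at half-maximal effect; 0% = DMSO wells and -100% = cell-free medium wells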
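IDH1KD HT-1080 cells, 750/well, RPMI + 5% FBS; compound pinned after 2 h settling; 48 h, 37 °C; CellTiter-Glo luminescence; % activity normalised to DMSO and no-cell wells; curves fitted, classed by r2 and efficacy.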
HT1080NT lethal = kills 2HG-producing HT-1080-NT fibrosarcoma cells; Potency, µM (doses to about 46.1 µM), inactives show at the highest dose activity, negative = less viability, hits mostly cytotoxic; hit rate 1.6% among 360,000; AID 686970; HT-1080-NT fibrosarcoma viability, CellTiter-Glo ATP luminescence, 48 h;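 also: NT is the 2HG producing partner of a matched IDH1 knockdown line; potency is read from the fitted curve at half-maximal effect; 0% = DMSO-treated cells and -100% = media-only wells without cells; nearly all actives have a fitted effect of over 55% in size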
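HT-1080-NT; 750 cells/well; 5% FBS RPMI; 48 h compound, 37 degrees C; CellTiter-Glo luminescence; curve fitting and curve-class assignment.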
IL-1B inflam inh = blocks inflammasome-driven IL-1 beta release. THP-1 LPS/ATP IL-1B secretion, AlphaLISA, 16 h; hits give low values. activity change, % at 57.5 µM. hit rate 4.7% among 360,000. AID 743279; in the data active = activity change below about -50%; inconclusive = mostly about -30% to -49%
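Secreted IL-1B measured by AlphaLISA bead assay after 16 h compound exposure of THP-1 cells; compounds (final up to 57.5 uM) added 1 h before LPS (250 ng/mL) and ATP (1.25 mM) stimulation; lower signal means less secretion.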
12-LOX inh = inhibitors of human 12S-lipoxygenase ALOX12. P18054. purified 12hLO, xylenol orange hydroperoxide absorbance. Potency, µM (highest dose often 108 µM), for inactives: at the highest dose activity change, negative = inhibition, hits mostly inhibitors. hit rate 1.1% among 580,000. AID 1671190; also: potency is read from the fitted curve at half-maximal effect
Target sequence (P18054 whole entry, looked up): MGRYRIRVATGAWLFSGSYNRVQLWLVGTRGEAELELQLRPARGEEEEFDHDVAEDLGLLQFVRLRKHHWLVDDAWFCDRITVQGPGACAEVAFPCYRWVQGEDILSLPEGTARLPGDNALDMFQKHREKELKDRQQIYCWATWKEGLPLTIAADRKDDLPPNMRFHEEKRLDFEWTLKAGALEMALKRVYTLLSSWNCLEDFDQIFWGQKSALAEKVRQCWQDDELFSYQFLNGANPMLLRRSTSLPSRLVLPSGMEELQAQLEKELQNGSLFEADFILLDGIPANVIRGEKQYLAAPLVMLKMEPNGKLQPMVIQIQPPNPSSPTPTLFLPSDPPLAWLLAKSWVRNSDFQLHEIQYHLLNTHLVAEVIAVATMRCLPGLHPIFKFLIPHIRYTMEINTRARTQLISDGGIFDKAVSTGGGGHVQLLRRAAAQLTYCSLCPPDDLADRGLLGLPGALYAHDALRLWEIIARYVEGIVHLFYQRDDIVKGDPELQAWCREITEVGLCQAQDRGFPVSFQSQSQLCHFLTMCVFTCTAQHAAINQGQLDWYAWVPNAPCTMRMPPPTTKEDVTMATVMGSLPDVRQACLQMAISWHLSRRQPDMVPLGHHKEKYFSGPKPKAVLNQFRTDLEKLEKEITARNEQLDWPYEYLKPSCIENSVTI
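Purified human 12hLO at 150 nM in 25 mM Hepes, 0.01% Triton X-100, pH 7.0, preincubated 15 min at room temperature with compound. Reaction started with 40 uM arachidonic acid, 30 min at room temperature. Hydroperoxide measured by Fe-xylenol orange, 573/405 nm absorbance ratio.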
Active calls of the source: *; ? = inconclusive; . = not tested or not shown; [ ] = another dose, or the depositor's remark. Unless noted, calls follow the shape of the dose curve; as a rule, active = well fitted curve in the direction sought with a large enough effect; inconclusive = small, poorly fitted or top-dose-only effect, or another doubt; inactive = no such curve, though single readings can be large; an effect the other way counts as inactive or inconclusive. Unless noted, % is scaled to controls: 0 for no effect and ±100 for the full control effect.

SMILES | TDP1 cell CPT | TDP1 cell noCPT | HT1080 IDH1KD tx | HT1080NT lethal | IL-1B inflam inh | 12-LOX inh
CC(C)c1cccc(-c2csc(C(C)(O)c3ccccc3)n2)c1 (stereo not given) | ? | 23µM* | ? | ? | -12 | -12%
CSc1nc(C)nc2c1c(=O)n(C)c(=O)n2CC(C)C | . | . | . | . | . | 4%
CCCCOc1cccc(C(=O)NNC(=S)NC2CCCCC2)c1 | ? | 16µM* | -13% | -10% | 3 | 56%
CCCCN(CC)CCCNC(=O)c1ccc(CS(=O)(=O)c2c(Cl)cccc2Cl)o1 | -13% | 27% | -9% | 0% | -78* | 48%
CNC(=O)N1CCC(C2CCN(Cc3cccc(OC)c3OC)C2)CC1 (stereo not given) | . | . | . | . | . | 64%
Cc1cc(C(O)c2ncc(-c3cccc4ccccc34)[nH]2)ccc1F (stereo not given) | ? | ? | -14% | ? | -14 | ?
COc1ccc(OC)c(NC(=O)Cn2ccc3c(Cl)cccc32)c1 | . | . | . | . | . | 2%
COc1ccc(C(=O)Nc2nc3c(s2)C[C@@H]2[C@](C)(CO)[C@H](O)CC[C@@]2(C)[C@@H]3CC(=O)N2CCOCC2)cc1 | . | . | . | . | . | 89µM*
Cc1cccc(NC(=O)c2ccc([N+](=O)[O-])s2)c1C | 15µM* | 21µM* | -17% | -10% | -15 | -18%
Cc1ccc(NC(=O)CN2C(=O)NC3(CCc4ccccc43)C2=O)cc1Cl (stereo not given) | -25% | 26µM* | -4%[9.24 µM] | -26% | 1 | 0%
CC1CCN([C@@H]2[C@H](O)[C@H](CO)O[C@@H]2CNC(=O)c2ccc(F)c(Cl)c2)CC1 | . | . | . | . | . | 8%
Nc1c(C(=O)N/N=C/c2ccc(OCc3ccccc3)cc2)cnn1-c1ccccc1 | 16µM* | 12µM* | 1% | -25% | -7 | 0%
O=C(CCS(=O)(=O)c1ccc(F)cc1)Nc1nnc(-c2ccc(F)cc2)o1 | 13µM* | 16µM* | 1% | -7% | ? | 5%
COc1ccc2nc(NCc3ccccc3)[nH]c2c1 | ? | 15µM* | ? | ? | -102* | -22%
Cc1ccc(NC(=O)Cn2cc(C(=O)c3ccco3)c3ccccc32)cc1C | ? | 18µM* | . | . | . | -18%
Cn1c(C(=O)N2CCN(C(=O)c3ccccc3F)CC2)cc2ccccc21 | . | . | . | . | . | 16%
CN(Cc1ccccc1)C(=O)c1ccc(Nc2nc(C(N)Cc3ccccc3)cs2)nc1 (stereo not given) | 15µM* | 13µM* | 21µM* | ? | -9 | 4%
CCOC(=O)c1c(NC(=O)c2cc(-c3ccccc3)on2)sc2c1CCCC2 | -14% | 3% | . | . | . | -18%
Cc1ccc(CNCCCSc2nc(C)cc(C)n2)cc1 | ? | ? | -8% | -10% | ? | 13%
C/C(=N\NC(=S)Nc1ccc(C(C)C)cc1)c1ccc2c(c1)OCO2 | ? | 23µM* | -27% | -23% | -17 | ?
O=C(CSc1ncnc2ccccc12)NCCc1ccccc1 | -2% | -8% | 7% | 13% | -21 | 1%
COc1ccc2cc(C)c3nnc(SCC(=O)Nc4cc(OC)c(OC)cc4C(=O)O)n3c2c1 | 0% | -3% | 2% | 14% | 18 | -38%
CN(C(=O)c1cccc(NC(=O)Cc2cccc(NC(=O)C3CCCN(C(=O)CCc4ccccc4)C3)c2)c1)C1CCC1 (stereo not given) | ? | 21µM* | -8% | -12% | -18 | 0%
NC(CO)c1ccc(Oc2ccccc2)cc1 (stereo not given) | . | . | . | . | . | -57%
COc1ccccc1/C=C/c1nc(C#N)c(NCc2ccc(F)cc2)o1 | . | . | . | . | . | -6%
CCn1c(SCC(=O)Nc2nc(-c3ccccc3)cs2)nnc1-c1ccccc1 | ? | ? | ? | ? | -63* | 1%

High-throughput results (PubChem BioAssay)
